# From PubChem BioAssay (NCATS)
# Inconclusive results are not listed. Entries that show only a call come without a potency. Unmarked numbers belong to inactive results. The source made the active and inactive calls. Unless noted, calls come from the whole dose curve; as a rule, active = well fitted curve in the direction sought with a large enough effect; inconclusive = small, poorly fitted or top-dose-only effect, or another doubt; inactive = no such curve, though single readings can be large; an effect the other way counts as inactive or inconclusive.
# Tests used:
# [1] = biological target: Cellular tumor antigen p53 (Homo sapiens) (UniProt P04637); test: Primary qHTS for small molecule compounds that upregulate eGFP-tagged delta133p53alpha (in N-terminal) cells. (AID 2060322); conditions: NCI-H358 eGFP-delta133p53alpha fluorescence, 24 h; activation: stronger effect = higher value; note: series mostly up to about 56 µM; nearly all actives have a fitted effect of over 75% in size
# Sequence of Cellular tumor antigen p53 (Homo sapiens) (P04637 whole entry, looked up): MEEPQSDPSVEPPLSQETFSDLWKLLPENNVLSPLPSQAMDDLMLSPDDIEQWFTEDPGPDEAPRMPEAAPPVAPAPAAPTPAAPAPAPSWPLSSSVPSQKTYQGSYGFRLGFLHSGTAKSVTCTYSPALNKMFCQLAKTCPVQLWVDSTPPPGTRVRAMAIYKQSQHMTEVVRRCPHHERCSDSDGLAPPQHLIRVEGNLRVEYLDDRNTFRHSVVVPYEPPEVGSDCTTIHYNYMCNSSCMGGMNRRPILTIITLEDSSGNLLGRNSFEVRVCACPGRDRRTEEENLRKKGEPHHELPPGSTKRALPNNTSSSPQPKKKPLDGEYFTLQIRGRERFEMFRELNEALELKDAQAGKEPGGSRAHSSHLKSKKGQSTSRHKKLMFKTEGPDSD
# How it was run: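 NCI-H358 cells pre-induced 24 h with 10 ng/ml doxycycline to express N-terminal eGFP-delta133p53alpha, then dosed 24 h at 37C without doxycycline; fixed, Hoechst-stained, GFP intensity by laser scanning cytometry, normalized to DMSO (0%) and 57.5 uM 5-azacytidine (100%).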
# [2] = BET inhibitor-based combinations targeting novel dependencies in MECOM-rearranged (r) AML: MV-4-11 cell line (AID 2202233); note: nearly all actives have a fitted effect of over 45% in size; note: potency is the fitted concentration of half-maximal effect
# How it was run: (§1)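 Luminescent ATP readout (CellTiter-Glo, 15 min at room temperature) after 48 hr drug exposure gave viability. Dose-response curves, normalized to DMSO and empty-well controls, were summarized as area under the curve and its mean-centred Z-score.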
# [3] = BET inhibitor-based combinations targeting novel dependencies in MECOM-rearranged (r) AML: UCSD-AML1 cell line (AID 2202235); note: nearly all actives have a fitted effect of over 40% in size; note: potency is the fitted concentration of half-maximal effect
# How it was run: as §1
# [4] = BET inhibitor-based combinations targeting novel dependencies in MECOM-rearranged (r) AML: AML-191 cell line (AID 2202236; note: nearly all actives have a fitted effect of over 35% in size; note: potency is the fitted concentration of half-maximal effect)
# How it was run: (§2)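 Luminescent ATP readout (CellTiter-Glo) after 48 hr drug exposure gives viability. Curves span 11 concentrations and are normalized to DMSO and empty wells. Activity is reported as area under the curve and its Z-transform within each cell line.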
# [5] = BET inhibitor-based combinations targeting novel dependencies in MECOM-rearranged (r) AML: AML-194 cell line (AID 2202237; note: nearly all actives have a fitted effect of over 40% in size; note: potency is the fitted concentration of half-maximal effect)
# How it was run: as §2
# [6] = biological target: Aldehyde dehydrogenase, mitochondrial (Homo sapiens) (UniProt P05091); test: qHTS for Inhibitors of the Aldehyde Dehydrogenase Family (ALDH2) Validation screens (AID 2061302; active = well fitted inhibition curve with a large enough effect; title and protocol of this record describe different tests; note: potency is the fitted concentration of half-maximal effect)
# [7] = biological target: Retinaldehyde dehydrogenase 3 (Homo sapiens) (UniProt P47895); test: qHTS for Inhibitors of the Aldehyde Dehydrogenase Family (ALDH1A3) Validation screen (AID 2061312); note: nearly all actives have a fitted effect of over 45% in size
# [8] = BET inhibitor-based combinations targeting novel dependencies in MECOM-rearranged (r) AML: SET-2 cell line (AID 2202231); conditions: SET-2 AML cells viability, CellTiter-Glo luminescence, 48 h; viability: stronger effect = lower value, series mostly up to about 46 µM; note: nearly all actives have a fitted effect of over 35% in size
# How it was run: as §2
# [9] = BET inhibitor-based combinations targeting novel dependencies in MECOM-rearranged (r) AML: OCI-AML3 cell line (AID 2202232); conditions: Potency: OCI-AML3 viability; note: series mostly up to about 46 µM; nearly all actives have a fitted effect of over 35% in size
# How it was run: as §2
# [10] = biological target: Cellular tumor antigen p53 (Homo sapiens) (UniProt P04637); test: Primary qHTS for small molecule compounds that upregulate eGFP-tagged delta133p53alpha (in C-terminal) cells. (AID 2060324); note: potency is the fitted concentration of half-maximal effect
# How it was run: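 C-terminal eGFP-tagged delta133p53alpha NCI-H358 line; dox-induced (100 ng/ml, 24 h) then plated without dox; compounds pinned in titration, 24 h 37 °C/5% CO2; PFA fix, Hoechst nuclei; GFP by LSC.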
# [11] = qHTS for Inhibitors of the Aldehyde Dehydrogenase Family (ALDH1A2, ALDH1A3, ALDH2, ALDH3A1) (AID 2061307); note: nearly all actives have a fitted effect of over 50% in size
# [12] = biological target: Retinal dehydrogenase 2 (Homo sapiens) (UniProt O94788); test: qHTS for Inhibitors of the Aldehyde Dehydrogenase Family (ALDH1A2) Confirmation screens (AID 2061314); note: potency is the fitted concentration of half-maximal effect; nearly all actives have a fitted effect of over 65% in size
# [13] = BET inhibitor-based combinations targeting novel dependencies in MECOM-rearranged (r) AML: HNT-34 cell line (AID 2202234); note: nearly all actives have a fitted effect of over 35% in size
# How it was run: as §1
# [14] = biological target: Aldehyde dehydrogenase, mitochondrial (Homo sapiens) (UniProt P05091); test: qHTS for Inhibitors of the Aldehyde Dehydrogenase Family (ALDH2) Primary screen (AID 2061308); note: nearly all actives have a fitted effect of over 55% in size
# [15] = biological target: Retinaldehyde dehydrogenase 3 (Homo sapiens) (UniProt P47895); test: qHTS for Inhibitors of the Aldehyde Dehydrogenase Family (ALDH1A3) Primary screen (AID 2061315)
structure (smiles),measurement,setting,value
N=c1c2c(-c3ccccc3)c(-c3ccccc3)n(Cc3ccccc3)c2ncn1C1CCC(O)CC1 (configuration not stated),activation,[1],11.7%
same,Potency,[2],742 nM (active)
same,Potency,[3],1320 nM (active)
same,Potency,[4],2630 nM (active)
same,Potency,[5],4680 nM (active)
NCCc1ccc(O)cc1,Potency,[6],inactive
same,Potency,[7],inactive
O=S1(=O)N(CCN2CC=C(c3c[nH]c4cc(F)ccc34)CC2)c2cccc3c2N1CCC3,Potency,[6],inactive
same,Potency,[7],inactive
CN1C(=O)CCS(=O)(=O)C1c1ccc(Cl)cc1 (configuration not stated),Potency,[6],inactive
same,Potency,[7],inactive
same,viability,[8],123%
same,Potency,[9],inactive
same,Potency,[3],inactive
same,Potency,[5],inactive
CC(Cc1ccc(O)cc1)NCC(O)c1cc(O)cc(O)c1 (configuration not stated),Potency,[6],inactive
same,Potency,[7],inactive
O=C1/C(=C/c2ccccc2)C[C@@]2(O)[C@H]3Cc4ccc(O)c5c4[C@@]2(CCN3CC2CC2)[C@H]1O5,Potency,[6],inactive
same,Potency,[7],inactive
C[C@H](N)Cc1cccc(C(F)(F)F)c1,Potency,[10],inactive
same,Potency,[6],inactive
same,Potency,[7],inactive
C[N+]1(C)CCOC(O)(c2ccc(-c3ccc(C4(O)C[N+](C)(C)CCO4)cc3)cc2)C1 (configuration not stated),Potency,[10],inactive
same,Potency,[6],inactive
same,Potency,[11],inactive
same,Potency,[12],12700 nM (active)
CCCCc1ccc(C(=O)O)nc1,Potency,[6],inactive
same,Potency,[7],inactive
Cc1cccc(C)c1NC(=O)CN1CCCC1=O,Potency,[10],inactive
same,Potency,[6],inactive
same,Potency,[7],inactive
same,Potency,[9],inactive
same,Potency,[13],inactive
same,Potency,[3],inactive
same,Potency,[4],inactive
same,Potency,[5],inactive
CNc1ccc2oc(C[C@H]3O[C@@]4(CC[C@H]3C)O[C@H]([C@H](C)C(=O)c3ccc[nH]3)[C@H](C)C[C@H]4C)nc2c1C(=O)O,Potency,[6],inactive
same,Potency,[7],inactive
C[N+](C)(C)CC(=O)O,Potency,[6],inactive
NCC(CC(=O)O)c1ccc(Cl)cc1 (configuration not stated),Potency,[6],inactive
same,Potency,[7],inactive
CC(Cc1ccc(OCC(=O)O)cc1)NCC(O)c1cccc(Cl)c1 (configuration not stated),Potency,[10],inactive
same,Potency,[6],inactive
same,Potency,[7],inactive
NNC(N)=O,Potency,[6],inactive
CC(NC(C)(C)C)C(=O)c1cccc(Cl)c1 (configuration not stated),Potency,[10],inactive
same,Potency,[6],inactive
same,Potency,[14],inactive
same,Potency,[7],inactive
same,Potency,[15],inactive
same,Potency,[9],inactive
same,Potency,[2],inactive
same,Potency,[13],inactive
same,Potency,[4],inactive
same,Potency,[5],inactive
CCC1(c2ccc(N)cc2)CCC(=O)NC1=O (configuration not stated),Potency,[6],inactive
same,Potency,[7],inactive
same,viability,[8],114%
same,Potency,[2],inactive
same,Potency,[13],inactive
same,Potency,[3],inactive
same,Potency,[4],inactive
same,Potency,[5],inactive
NC(N)=NOCCC(N)C(=O)O (configuration not stated),Potency,[6],inactive
same,Potency,[7],inactive
C[C@@H]1O[C@@H](O[C@H]2C[C@@H](O)[C@]3(CO)[C@H]4[C@H](O)C[C@]5(C)[C@@H](C6=CC(=O)OC6)CC[C@]5(O)[C@@H]4CC[C@]3(O)C2)[C@H](O)[C@H](O)[C@H]1O,Potency,[6],inactive
same,Potency,[14],inactive
same,Potency,[7],inactive
same,Potency,[15],inactive
same,Potency,[2],118 nM (active)
same,Potency,[3],83.3 nM (active)
same,Potency,[4],83.3 nM (active)
same,Potency,[5],46.8 nM (active)
CCC1(C2=NCCN2)Cc2ccccc2O1 (configuration not stated),Potency,[6],inactive
same,Potency,[7],inactive
COC(=O)C1=CCCN(C)C1,Potency,[6],inactive
same,Potency,[7],inactive
Ic1ccccc1CNC1C2CCN(CC2)C1C(c1ccccc1)c1ccccc1 (configuration not stated),Potency,[6],inactive
same,Potency,[7],inactive
N[C@@H](Cn1oc(=O)[nH]c1=O)C(=O)O,Potency,[6],inactive
same,Potency,[7],inactive
CCCCCCCCCCCCCC(=O)O[C@@H]1[C@@H](C)[C@@]2(O)[C@@H](C=C(CO)C[C@@]3(O)C(=O)C(C)=C[C@@H]23)C2C(C)(C)[C@@]21OC(C)=O (some centres not stated),Potency,[10],inactive
same,Potency,[6],inactive
same,Potency,[7],inactive
CC12NC(Cc3ccccc31)c1ccccc12 (configuration not stated),Potency,[6],inactive
same,Potency,[7],inactive
C=C(C)[C@H]1CN[C@H](C(=O)O)[C@H]1CC(=O)O,Potency,[6],inactive
same,Potency,[7],inactive
Cc1c2ccncc2c(C)c2c1[nH]c1ccccc12,Potency,[10],30100 nM (active)
same,Potency,[6],inactive
same,Potency,[7],inactive
CCCN1CCC[C@@H](c2cccc(O)c2)C1,Potency,[6],inactive
same,Potency,[7],inactive
c1ccc2c(c1)[I+]c1ccccc1-2,Potency,[10],23900 nM (active)
same,Potency,[6],7080 nM (active)
CCCN(CCC)C1Cc2cc(OC)c(OC)cc2C1,Potency,[10],inactive
same,Potency,[6],inactive
same,Potency,[7],inactive
CC(C)N(CCC(C(N)=O)(c1ccccc1)c1ccccn1)C(C)C (configuration not stated),Potency,[6],inactive
same,Potency,[14],inactive
same,Potency,[7],inactive
same,Potency,[15],inactive
CCCN(CCC)[C@@H]1CCc2cccc(O)c2C1,Potency,[10],inactive
same,Potency,[6],inactive
same,Potency,[7],inactive
NC(N)=Nc1ccc2[nH]c3c(c2c1)C[C@@]1(O)[C@H]2Cc4ccc(O)c5c4[C@@]1(CCN2CC1CC1)[C@H]3O5,Potency,[6],inactive
NN=C(N)N,Potency,[10],inactive
same,Potency,[6],inactive
same,Potency,[7],inactive
same,Potency,[2],inactive
same,Potency,[13],inactive
same,Potency,[3],inactive
same,Potency,[4],inactive
same,Potency,[5],inactive
Cc1cccc(C)c1NC1=NCCCS1,Potency,[6],inactive
same,Potency,[7],inactive
CN1C[C@H](CNC(=O)OCc2ccccc2)C[C@@H]2c3cccc4c3c(cn4C)C[C@H]21,Potency,[6],inactive
